Here are results for seven compounds from PubChem BioAssay (NCI).

Holding throughout (test): NCI-60 one-dose screen, 48 h (100 = growth as untreated, 0 = no growth, -100 = all killed)
Holding throughout (conditions): 10 µM unless noted

Experiment [1] has as its system NCI-H23 lung.
Experiment [2] has as its system NCI-H226 lung.
Experiment [3] has as its system NCI-H322M lung.
Experiment [4] relates to HOP-62 NSCLC.
The test system of experiment [5] is NCI-H460 lung.
Experiment [6] concerns HOP-92 NSCLC.
Experiment [7] deals with NCI-H522 lung.
The subject of experiment [8] is A549/ATCC NSCLC.
In experiment [9] the test system is 786-0 renal.
In experiment [10] the test system is COLO 205 colon.
In experiment [11] the test system is DU-145 prostate.
The test system of experiment [12] is K-562 leukemia.
The subject of experiment [13] is MALME-3M melanoma.
The subject of experiment [14] is MDA-MB-231 breast.
The subject of experiment [15] is RXF 393 renal.
Experiment [16] deals with SF-268 CNS.
Experiment [17] deals with SF-295 CNS.
The test system of experiment [18] is SF-539 CNS.
Experiment [19] has as its system UACC-257 melanoma.
In experiment [20] the test system is M14 melanoma.

This is part of a sample that, as a whole, favours compounds with a hit. Of some 83,000 tested, about 20% had one in any assay.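 48-hour exposure, single concentration, 96-well plates; percent growth endpoint where 0 means no net growth. Active: below 10.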 Unmarked numbers belong to inactive results. Active and inactive are the calls of the source.

As for `COc1ccc(N2C(=O)/C(=C/C(Cl)=C/c3ccc([N+](=O)[O-])cc3)SC2=S)cc1`, the growth in [1] was -1.85% (active); in [2], -31% (active); in experiment [3] it was 31.2%; in [4] it was -9.71% (active); in experiment [5] it was 0.356% (active); in experiment [6], -33.8% (active). Further, the growth in experiment [7] is -42.5% (active); in [8], -0.282% (active); in [9], -77.7% (active); in experiment [10], -36% (active); in experiment [11], 5.02% (active); in [12] it was 0.935% (active). Further, the growth is 26.4% in experiment [13]; 7.73% (active) in [14]; -77.9% (active) in [15]; 12.3% in [16]; -32.1% (active) in experiment [17]; -22.8% (active) in [18]. In addition, the figures for the growth in experiment [19] and in experiment [20] were 48.2% and 12.3%, respectively.
Turning to `C=C(C)[C@@H]1CC[C@]2(C#N)CC[C@]3(C)[C@H](CC[C@@H]4[C@@]5(C)CCCNC(C)(C)[C@@H]5CC[C@]43C)[C@@H]12`, the growth in experiment [1] is 82.7%; in experiment [2], 96.6%; in experiment [3] it was 88.7%; in experiment [4], 113%; in experiment [5] it was 11.1%; in experiment [6], 51%. Also, the growth in experiment [7] was 91.5%; in [8], 73.2%; in experiment [9], 84.5%; in experiment [10] it was -67.8% (active); in experiment [11], 65.5%; in [12], -26.2% (active). The growth in experiment [13] is 81%; in experiment [14], 57.6%; in experiment [15], 82.3%; in experiment [16] it was 87.1%; in experiment [17], 92.9%; in experiment [18], 84%. Also, the growth was 70.8% in experiment [19] and 64.4% in experiment [20].
`O=c1c(/C=C/c2c(O)ccc3ccccc23)nnc2sc(-c3cccc([N+](=O)[O-])c3)nn12`: the growth is 61.6% in [1]; 64.2% in experiment [2]; 41.1% in experiment [3]; 31% in experiment [4]; 26.5% in experiment [5]; 65.7% in experiment [6]. Besides, the growth in experiment [7] was 86.3%; in experiment [8], 45.7%; in [9], 57%; in [10] it was 84.4%; in [11] it was 44.1%; in experiment [12], 50.9%. The growth is 72.9% in experiment [13]; 30.8% in experiment [14]; 74.5% in experiment [15]; 40.4% in experiment [16]; 43.8% in [17]; 53.2% in experiment [18]. The growth is 54.6% in [19] and 52.3% in [20].
With `CC(C)c1nc(N(C)S(C)(=O)=O)nc(-c2ccc(F)cc2)c1/C=C/C(=O)C[C@@H](O)CC(=O)O`, the growth in experiment [1] is 99.8%; in experiment [2] it was 113%; in [3], 90%; in experiment [4], 95.8%; in experiment [5] it was 108%; in [6], 84.2%. Further, the growth in experiment [7] was 71.4%; in [8] it was 89.5%; in experiment [9] it was 106%; in experiment [10] it was 112%; in [11], 102%; in [12] it was 90.9%. Further, the growth in experiment [13] was 109%; in experiment [14], 110%; in experiment [15], 124%; in experiment [16], 98.5%; in experiment [17] it was 103%; in experiment [18], 104%. Moreover, the growth in [19] is 95.6%; in [20], 102%.
As for `COc1ccc(C2CC(=O)Oc3c(OC)c4c(c(OC)c32)OCO4)cc1` (stereo not given), the growth in experiment [1] is 98.1%; in experiment [2], 112%; in [3], 90.1%; in experiment [4], 84.9%; in [5] it was 107%; in experiment [6] it was 101%. For the same compound, the growth in experiment [7] is 85.7%; in experiment [8], 97.6%; in experiment [9], 100%; in experiment [10], 103%; in experiment [11], 112%; in [12] it was 61.1%. The growth in experiment [13] was 94.5%; in experiment [14], 100%; in [15], 99.6%; in experiment [16], 99.3%; in [17], 102%; in experiment [18] it was 98.6%. In addition, the figures for the growth in [19] and in [20] were 101% and 98.8%, respectively.
`COc1cccc(/C=C/C(=O)/C=C(/C=C/c2cccc(OC)c2OC)OB(F)F)c1OC`: the growth in [1] is 44.2%; in experiment [2], 107%; in experiment [3] it was 92.5%; in [4] it was 80.3%; in [5], 90.7%; in experiment [6], 103%. For the same compound, the growth in experiment [7] is 17.4%; in experiment [8], 88.7%; in experiment [9], 45.1%; in experiment [10], 32.9%; in [11], 55.7%; in experiment [12] it was 32.9%. For the same compound, the growth in experiment [13] was 32%; in [14], 60.3%; in [15], 102%; in experiment [16] it was 95.3%; in [17], 103%; in experiment [18], 57.7%. The growth is 28.6% in experiment [19] and 61.7% in [20].
In the case of `C=CCn1c(SCC(=O)Nc2ccc(C(=O)/C=C/c3cc(OC)c(OC)c(OC)c3)cc2)nnc1-c1cc(-c2ccc(S(N)(=O)=O)cc2)nc2ccccc12`, the growth in experiment [1] is 88.9%; in experiment [2] it was 90.7%; in [3] it was 105%; in [4], 111%; in experiment [5], 94.9%; in [6], 96.9%. The growth is 92.7% in experiment [7]; 107% in experiment [8]; 101% in experiment [9]; 109% in [10]; 105% in [11]; 48.2% in [12]. The growth in experiment [13] was 97.1%; in experiment [14], 83.1%; in experiment [15] it was 64.6%; in experiment [16], 94.6%; in experiment [17] it was 99%; in experiment [18] it was 86.6%. Moreover, the growth in [19] was 96.1%; in experiment [20], 95.6%.
